From ChEMBL document CHEMBL4513216, “Probing the Open Global Health Chemical Diversity Library for Multistage-Active Starting Points for Next-Generation Antimalarials” (ACS Infect Dis, 2020) come the findings set out here.

Screen size: about 65,000 compounds; about 2,100 (3.2%) showed an effect of 50% or more. The median lay at about -52%. Shown is part of a subset that was picked to be rich in strong results.

The assay deals with Plasmodium falciparum. The assay is described as follows: Screen against P. falciparum Asexual Blood Stage (ABS), at 5uM. The note with it: tested at 5 uM. In kind it is functional, Dd2.
For the compound `CC(=O)N1C[C@H](NS(=O)(=O)Cc2cccc(Cl)c2)[C@@H](C(C)C)C1`, the INHIBITION was -62.4%.
For `CC1(C)CC(N(Cc2cccnc2)Cc2cccnc2)CC(C)(C)N1`, the INHIBITION is listed as -5.22%.
The value for `c1ncn(Cc2nnc(C3CCN(CC4CC4)CC3)n2C2CC2)n1` was -88.1%; that for `c1ncn(Cc2ccc(CNCc3ccc4c(c3)OCCO4)cc2)n1` was 0.0598%; that for `CC(C(=O)N1CCCN(Cc2ccc(C#N)cc2)CC1)n1ccnc1` (stereo not drawn) was -20.3%.
Consider `O=C(NCC1CC1)[C@@H]1CCO[C@@H]2CCN(Cc3ccsc3)C[C@H]21`, for which the INHIBITION worked out at 50.9%.
The value for `N#Cc1ccccc1CN1C[C@@H]2CC[C@H]1CN(C(=O)c1cccnc1)C2` was -15.6%; that for `O=C(c1ccco1)N1CCO[C@@H]2CN(CC3CC3)CC[C@@H]2C1` was -65.2%.
The value for `COc1cccc(OCCNS(=O)(=O)Cc2ccccc2)c1` was -91.8%; that for `Cc1cnc(CCN(C)C(=O)c2ccc(O)nc2C)s1` was -151%; that for `Cc1nn(C)cc1-c1cc(C(F)(F)F)nn1CCC#N` was -167%.
With `O=S(=O)(N1CCCC1)N1C[C@@H](c2cccc(F)c2)[C@@H]2NCCCCC[C@H]21`, the INHIBITION was 25.3%.
Under `CCNC(=O)[C@@H]1C[C@@H](N)CN1Cc1ccc(-c2ccccc2C#N)o1` stands -71.4%; under `Cc1ccc(CN(CCCN2CCOCC2)Cc2cnc(C)n2C)o1`, 55.1%.
Regarding `Cn1cc(CNC2CCc3c(ccc(=O)n3Cc3cccnc3)C2)cn1` (stereo not drawn), the INHIBITION is on record as -48.3%.
`CC(C)CN1CCC(NC(=O)c2ccc(F)cc2F)CC1`: the INHIBITION is given as -150%.
The value for `O=C(c1ncccn1)N1C[C@H]2CCC[C@@]2(COc2ccccn2)C1` was 14.9%; that for `O=C(c1ccncc1F)N1Cc2nc(CN3CCCCC3)oc2C1` was -21.6%; that for `Cc1nc(C)c(C)c(N2CCC(NCCOc3ccccc3)CC2)n1` was 63.1%.
Under `CN1CCN(S(=O)(=O)c2cccc(F)c2)c2cnccc21` stands 13.2%; under `Cc1nn(C)cc1S(=O)(=O)NCC(c1ccccc1)N1CCCCCC1` (stereo not drawn), 12.9%.
The value for `CN1C(=O)CC(c2ccccc2)C12CCN(CC1CC1)CC2` (stereo not drawn) was 16.7%; that for `O=C(Cc1ccco1)N1CCC2(CCOCC2COCC2CC2)CC1` (stereo not drawn) was -30.9%.
As to `COC[C@@]12CCO[C@@H]1CCN(Cc1ccc(C)s1)C2`, the INHIBITION was found to be -35.8%.
The value for `Cc1ccc(S(=O)(=O)N2Cc3c(CN(C)C)nn(C)c3C2)cc1` was 42.8%; that for `CN(C)C(=O)COC[C@]12COC[C@H]1CN(C1CCCC1)C2` was -77.5%.
Under `COc1cccc(CN2CCCCCC2c2cccc(F)c2)c1O` (stereo not drawn) stands 57.6%; under `CCc1nc(C2CCCN2CCCS(=O)(=O)c2ccccc2)no1` (stereo not drawn), 48.7%; under `c1coc(-c2noc(CN3CCc4cncnc4C3)n2)c1`, 31%.
The value for `c1cc(C2CCN(c3ncnc4c3CCNCC4)CC2)ccn1` was 27.2%; that for `Cc1nc(CN(C)C2CCN(CCC(=O)N3CCOCC3)C2)no1` (stereo not drawn) was -30.8%; that for `CCc1nc(CNCC2CCCN2c2cccnn2)cs1` (stereo not drawn) was 58.7%.
Consider `Clc1ccc(C2(NCc3noc(C4CC4)n3)CCCC2)cc1`, for which the INHIBITION was 68.5%.
The value for `Cc1cccc(C(=O)N2CCO[C@H]3[C@H](OCCN(C)C)CC[C@@H]32)n1` was -57.1%.
In the case of `Cc1cccc(CNc2cc(C3CCCNC3)ccn2)n1` (stereo not drawn), the INHIBITION was -46.7%.
The value for `Cc1cc(C(=O)N2CCN(c3nc4c(C(C)C)cccc4s3)CC2)on1` was 35.8%; that for `CN(C)c1nc2c(c(N3CCc4ccccc4C3)n1)CCNC2` was 31.4%.
The value for `COc1ccc2nc(C[C@@H]3C[C@@H](C(C)C)[C@H](CN)C=C3C)[nH]c2n1` was 68.7%; that for `COc1ccc2[nH]nc(CN3CCC(C(=O)N4CCCCC4)CC3)c2c1` was 13.7%.
Under `O=C(NCc1ccncc1)Nc1cc(C(F)(F)F)c[nH]c1=O` stands -57.7%; under `COC(=O)NCC(=O)N1CCC(c2cc3ccccc3[nH]2)CC1`, -109%; under `CCC(CNC(=O)c1ccccc1Br)N1CCc2ccccc2C1` (stereo not drawn), 41.5%.
In the case of `COCC(=O)N1Cc2ccnn2CC(COCCN(C)C)C1` (stereo not drawn), the INHIBITION is on record as -13.6%.
The value for `CN(Cc1nc2ccccc2o1)CC1CCCN1c1cccnn1` (stereo not drawn) was 69.3%; that for `Cc1cccc2c1OCCCC2NCc1nccn1Cc1ccccc1` (stereo not drawn) was 63.8%.
Under `CNC(=O)CN1CCCC12CCN(C(=O)c1ccc(F)cc1)CC2` stands -39%; under `O=C(COCCOc1ccccc1)Nc1ccnn1CC1CCOC1` (stereo not drawn), -132%; under `Cc1ccc(C(C(=O)NCCN2CCCCCC2)N(C)C)cc1` (stereo not drawn), 58.5%.
Under `CC(C)Nc1nc(N2CCCC2)nc2c1CN(C)CC2` stands 48.5%; under `COCC1CCN(c2ccnc3ccsc23)C1` (stereo not drawn), 45.4%; under `CC(C)(C)CC(=O)N1CCC(c2nn(CCN)c3nccnc23)C1` (stereo not drawn), -94.3%.
As for `Cc1noc(-c2ccnc(Oc3ccccc3CN3CCCCC3)c2)n1`, the INHIBITION was -36.8%.
Consider `CN1CCOC(CNCCOc2cccc(C#N)c2)C1` (stereo not drawn), for which the INHIBITION is listed as -70.4%.
Under `Cc1cc(C)n(C2CN(CC(=O)N(C)Cc3ccsc3)C2)n1` stands 26.5%.
The value for `c1ccc2c(c1)CCN(c1nc(-c3ccncc3)nc3c1CCNC3)C2` was 61.6%; that for `COCCOCC1(CNCc2cccc(OC)c2)C[C@@H](O)[C@@H](O)C1` (stereo partly drawn) was -11.2%.
The value for `N#Cc1ccc(N2CCCC3(CCC(=O)N3CC3CC3)CC2)nc1` (stereo not drawn) was -26.4%; that for `c1ccc2oc(CCCN3CCCC3c3noc(C4CC4)n3)nc2c1` (stereo not drawn) was -21.2%; that for `CCc1c(C)nc2cc(C3CCN(Cc4cccc(F)c4)C3)nn2c1O` (stereo not drawn) was 5.05%.
Turning to `COc1ccc(S(=O)(=O)N2CCC[C@@H]3CN(C(=O)C4CC4)C[C@@H]32)cc1`, the INHIBITION was determined as -95.9%.
Under `O=C(O)c1cc(-c2ccc3c(c2)OCO3)cc(S(=O)(=O)NC2CC2)c1` stands -33.6%; under `Cc1[nH]c2ccc(CNc3cc(C(=O)NC(C)C)ccn3)cc2c1C`, -115%; under `CC(CNC(=O)c1ccc(Cl)cc1F)N1CCCC1` (stereo not drawn), -2.96%.
The value for `Cc1ccc(N2CCC3(CN(Cc4ccncc4)CCC3(F)F)C2)nn1` (stereo not drawn) was -5.89%.
The value for `CN1CCN(C(=O)[C@H]2CC[C@@H]3[C@@H](CCN3Cc3ccsc3)O2)CC1` was -1.36%; that for `CCCc1nccn1-c1cccc(CN2CCCC2)c1` was 53.1%.
As to `Cc1nc(CN2CCCC(CCc3ccc(F)cc3F)C2)c[nH]1` (stereo not drawn), the INHIBITION stood at 57.6%.
The value for `O=S1(=O)CCC(CNc2cc(-c3ccccc3)nc3ccnn23)C1` (stereo not drawn) was -47.3%; that for `Cc1cnn(CC(=O)N2CCC(Nc3ccc(C)nn3)CC2)c1` was 56.7%; that for `CC(C)n1nc2c(cc1=O)CN(c1ncnc3ccccc13)CC2` was -52.6%.
Regarding `CCc1noc(C2CCCCN2C(=O)c2ccccc2)n1` (stereo not drawn), the INHIBITION was -89.7%.
The value for `Cc1cccc(CN2C[C@@H]3OCCN(c4ccnc(N(C)C)n4)[C@@H]3C2)c1` was 52.5%.
The value for `COc1ccccc1C(O)CNCc1c(C(C)C)nn(C)c1N(C)C` (stereo not drawn) was 6.24%; that for `CCOC(=O)N1CCCC2(CCN(Cc3ccccc3C#N)C2)C1` (stereo not drawn) was -71.9%; that for `COc1cccc(C(=O)N2CC[C@@H]3[C@H](CC2)N(C)CCS3(=O)=O)c1` was -72.7%.
The value for `CSc1ccc(CN2CCCC3(CNC(=O)c4ccccc4O3)C2)cc1` (stereo not drawn) was -85.7%; that for `CCn1c(CN2CCN(CCOC)CC2)nc2c(F)cccc21` was 68.6%.
Consider `Cc1ccc(CN(Cc2ccncc2)C2CCN(C)CC2)s1`, for which the INHIBITION is 34.9%.
The value for `Cc1cc(C2NC(=O)CN2Cc2ccc(Br)cc2)cc(C)c1O` (stereo not drawn) was -78.2%; that for `Cc1ccc(N2CCCC(NCc3c(C)noc3C)C2)nn1` (stereo not drawn) was -2.57%.
Under `Cc1nc(C)n(CC2CCCN(CC(=O)Nc3cccnc3)C2)n1` (stereo not drawn) stands -133%; under `CC(=O)N1CCOC2(CCCN(C(=O)CCN3CCCCC3)C2)C1` (stereo not drawn), 56%; under `CC(=O)N1CCN(C(=O)C[C@@H]2C[C@@H](C(C)C)[C@H](CC#N)C=C2C)CC1`, 53.5%.
The value for `Cc1nccn1CCC1CCCCN1Cc1ccc2c(c1)OCCO2` (stereo not drawn) was 46.4%.
`CC(=O)N1CCC2(CCN(Cc3cccc(F)c3)CC2)CC1`: the INHIBITION is on record as -58.8%.
Under `CN(CCc1ccncc1)Cc1c(C2CCCC2)[nH]c2ncccc12` stands -56.1%; under `CC(NC(=O)N1CCN(c2cccs2)CC1)c1ccc(C#N)cc1` (stereo not drawn), 63.2%; under `O=c1cc(-c2cc(O)cc(CCC3CCCCN3)c2)cc[nH]1` (stereo not drawn), 0.568%.
The value for `Cc1cccc(CC(=O)N2CCOCC2c2c(C)n[nH]c2C)c1` (stereo not drawn) was -75.3%.
Under `Cc1cccc(CC(=O)N2CCCC(c3n[nH]c4nccnc34)C2)c1` (stereo not drawn) stands -9.5%.
Consider `CC(C)c1nnsc1CNC(=O)C1CCCN(C(=O)N(C)C)C1` (stereo not drawn), for which the INHIBITION is -18.2%.
The value for `O=C1NC(c2ccccc2)=N[C@@]12CC[C@@H]1CN(Cc3ccoc3)C[C@@H]12` was 59.6%; that for `Cc1noc(C)c1C(=O)N1Cc2ncn(C)c2C(COCC2CC2)C1` (stereo not drawn) was -98.5%; that for `COc1ccc(CN(Cc2ccsc2)CC2CCCO2)cn1` (stereo not drawn) was -101%.
Under `CC(O)CN1CCC(CNCc2ccccc2OC(F)(F)F)CC1` (stereo not drawn) stands 67.7%; under `O=C(c1cscn1)N1CCC[C@]2(C[C@H](OCC3CC3)CO2)C1`, -132%.
For the compound `Cc1cc(C(=O)NC2CCCc3c2cnn3-c2cccc(C)c2C)[nH]n1` (stereo not drawn), the INHIBITION is -1.74%.
The value for `CNC(=O)c1cccc(CNC(C)c2ccc(F)cc2N(C)C)c1` (stereo not drawn) was -107%; that for `Fc1ccc(CN2CCO[C@H]3[C@H](OCC4CCCC4)CC[C@@H]32)cc1` was -74.2%; that for `COc1ccc(CNCc2ccnc(N3CCCCC3)c2)cc1OC` was -9.72%.
The value for `Cc1nnc(C2CCN(C(=O)c3ccc4nccnc4c3)CC2)s1` was -22.7%; that for `O=C(C[C@@H]1COC[C@H]2CN(Cc3ccncc3)C[C@@H]12)N1CCOCC1` was -108%; that for `O=c1oc2ccccc2n1CCCN1CCCC1c1ccc(O)cc1` (stereo not drawn) was 54.1%.
